From PubChem BioAssay
SKKanGAS inh = SKKanGAS growth inhibition; inhibition, % at 7.5 µM; S. pyogenes SKKanGAS, kanamycin growth, BacTiter-Glo, 6 h; AID 1662; 300,000 compounds, 1.3% hits;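 active means mean replicate score, as percent of positive control median, at least 50; inconclusive means mean below 50 but one replicate at or above 50; inactive means mean and every replicate below 50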;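 further: strain carries kanamycin resistance gene driven by streptokinase promoter and grows in 40 µg/ml kanamycin; loss of luminescence reflects streptokinase promoter inhibition or plain growth inhibition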
MPTP block = blocks calcium-induced mitochondrial swelling; isolated mouse mitochondria, Ca2+ swelling absorbance, 30 min; inhibition, % at 10 µM; 360,000 compounds, 1.4% hits;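 active means inhibition of 50% or more, scaled per plate between neutral and stimulator controls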
Mdm2 MdmX PPI = inhibitors of human Mdm2/MdmX interaction. inhibition, % at 8 µM. AID 485346. O15151+Q00987. 330,000 compounds, 3% hits. SaOS-2 split-luciferase Mdm2/MdmX complementation, luminescence;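 active means inhibition of at least 50% at 8 µM in the primary screen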
Target sequence (O15151 whole entry, looked up): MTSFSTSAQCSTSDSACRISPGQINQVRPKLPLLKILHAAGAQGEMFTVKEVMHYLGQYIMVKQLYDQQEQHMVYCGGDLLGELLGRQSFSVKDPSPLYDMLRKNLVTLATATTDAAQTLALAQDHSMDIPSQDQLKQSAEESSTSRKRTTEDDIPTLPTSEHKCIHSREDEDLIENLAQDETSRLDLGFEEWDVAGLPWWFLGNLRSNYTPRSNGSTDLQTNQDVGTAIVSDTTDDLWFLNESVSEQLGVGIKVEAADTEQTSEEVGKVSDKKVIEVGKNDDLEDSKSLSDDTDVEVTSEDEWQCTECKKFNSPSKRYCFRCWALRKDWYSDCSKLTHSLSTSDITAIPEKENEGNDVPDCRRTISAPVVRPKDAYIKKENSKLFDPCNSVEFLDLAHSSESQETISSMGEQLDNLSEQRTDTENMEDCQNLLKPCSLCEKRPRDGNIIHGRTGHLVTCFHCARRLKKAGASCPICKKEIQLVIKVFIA
Target sequence (Q00987 whole entry, looked up): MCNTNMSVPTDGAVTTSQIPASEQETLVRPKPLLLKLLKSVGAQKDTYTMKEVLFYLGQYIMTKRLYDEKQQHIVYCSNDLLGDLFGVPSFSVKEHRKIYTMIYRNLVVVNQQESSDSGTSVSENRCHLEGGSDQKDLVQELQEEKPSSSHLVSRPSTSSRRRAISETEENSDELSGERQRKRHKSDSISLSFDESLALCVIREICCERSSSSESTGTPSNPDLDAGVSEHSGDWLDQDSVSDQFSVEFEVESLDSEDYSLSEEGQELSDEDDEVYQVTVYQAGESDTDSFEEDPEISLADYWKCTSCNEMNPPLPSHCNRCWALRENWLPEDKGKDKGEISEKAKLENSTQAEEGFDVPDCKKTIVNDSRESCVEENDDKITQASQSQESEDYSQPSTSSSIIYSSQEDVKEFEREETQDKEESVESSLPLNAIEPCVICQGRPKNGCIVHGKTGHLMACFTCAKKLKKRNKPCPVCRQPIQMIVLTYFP
Beta cell apopt = beta cell apoptosis inhibition; protection from apoptosis, % (no concentration beside the values); 300,000 compounds, 0.8% hits; INS-1E cytokine-induced death, ATP luminescence, 48 h; percent of positive-control rescue, neutral wells zero; AID 435005;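 active means Every replicate reaches about 75%, or at least half do and their mean reaches it too, limit read from the data; inconclusive means At least half of replicates reach the limit but their mean does not; inactive means Under half of replicates reach the limit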;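 further: higher means more ATP so stronger rescue from cytokine killing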
CSC inhib = cancer stem cell inhibition. inhibition, % at 7.5 µM. cancer stem cell-like cells viability, luminescence. 300,000 compounds, 1.1% hits; in the data active means inhibition above about 75%; inconclusive means no clear call, values can overlap the other calls; tested in HMLE shEcad cells
Calb FLC = C. albicans growth modulation with fluconazole; C. albicans CaCi-2 (fluconazole-resistant clinical isolate) + fluconazole, Alamar Blue growth, 48 h; AID 1979; growth inhibition, % (concentration not given with the values); 300,000 compounds, 0.57% hits;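 active means growth inhibition above about 58% in most replicates, limit read from the data, passing the limit was not always enough; inconclusive means exactly half the replicates above a set limit; inactive means most replicates below a set limit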;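 further: all wells also contain fluconazole at 8 µg/ml as a sub-toxic cotreatment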
Mdm2 MdmX conf = human Mdm2/MdmX binding inhibition, confirmed. inhibition, % at 8 µM. luminescent assay. 10,000 compounds, 55% hits. AID 489028. shares compounds with Mdm2 MdmX PPI; in the data active means inhibition above about 40%
FLuc counter = full-length luciferase inhibition in Mdm2/MdmX counter-screen; shares compounds with Mdm2 MdmX PPI; SaOS-2 full-length luciferase counterscreen, luminescence; inhibition, % at 8 µM; 6,200 compounds, 77% hits;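 active means mean inhibition at 8 µM reaching about 37%, which flags the compound as non-specific, limit read from the data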;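 further: p53-null SaOS-2 cells with luciferase driven by a doxycycline-inducible promoter; compound on cells about two nights before reading with doxycycline added after day one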
Of the large screens only hits and unclear results are named; the others gave an inactive call (follow-up assays come after a bar, where shown). Most compounds without a hit are left out; they make up all but 5.4% or so of the library.

O=[N+]([O-])c1cccc(Cl)c1NCCNS(=O)(=O)c1ccc(Cl)cc1	none
Cn1nc([N+](=O)[O-])nc1Sc1nnc(-c2ccccc2)o1	Mdm2 MdmX PPI 100.4 | Mdm2 MdmX conf 76.2 | FLuc counter 51.5
O=C(Nc1cccc2c1CCCC2)c1ccccc1Cl	none
Nc1ccc(C(=O)n2c3ccccc3c3ccccc32)cc1	Mdm2 MdmX PPI 60 | Mdm2 MdmX conf 57 | FLuc counter 63
O=C1NC2(CCCCC2)NN1c1ccccc1	none
CCOC(=O)C(C)(C)N(Cc1ccc(Cl)cc1)S(=O)(=O)c1ccc(Cl)c([N+](=O)[O-])c1	Mdm2 MdmX PPI 95.3, CSC inhib 109.4 (no result: MPTP block) | Mdm2 MdmX conf 81.2 | FLuc counter 50.0
NS(=O)(=O)c1ccc(N/N=C/c2cn(-c3ccccc3)nc2-c2ccccc2)c([N+](=O)[O-])c1	Mdm2 MdmX PPI 84, Beta cell apopt 91, CSC inhib 140 | Mdm2 MdmX conf inactive
CC1=Nc2cc(C(=O)N3CCCC3)ccc2Sc2c(C)ccc(C)c21	Mdm2 MdmX PPI 90 | Mdm2 MdmX conf 67 | FLuc counter inactive
Cc1nn(C)c(C(=O)NNC(=S)NC2CCCCC2)c1Br	none
O=C(c1cc2cc(F)ccc2[nH]1)N1CCN(c2cccc(Cl)c2)CC1	none
CCOC(=O)[C@]12CCC=C1N(Cc1ccc(Cl)cc1Cl)C(=O)[C@H](CC(=O)N1CCCCC1)C2	none (no result: SKKanGAS inh, Mdm2 MdmX PPI, Beta cell apopt, CSC inhib, Calb FLC)
FC(F)(F)c1ccc(CN2C[C@@H]3C(c4ccc(C(F)(F)F)cc4)C4(c5cccnc5)CC3(C4)[C@H]2c2ccccc2)cc1 (some centres not stated)	Mdm2 MdmX PPI 65.4, Beta cell apopt 109.1 | Mdm2 MdmX conf inactive
C=CC[C@@H](CC(=O)N(CCO)Cc1ccccc1)C(=O)N[C@@H](COC(=O)[C@@H](CC=C)Cc1ccc(F)cc1)Cc1ccccc1	Mdm2 MdmX PPI 63 (no result: SKKanGAS inh, CSC inhib, Calb FLC) | Mdm2 MdmX conf inactive
COC(=O)c1cc(NS(=O)(=O)c2ccc(NC(C)=O)cc2)cc(C(=O)OC)c1	none
Cn1c(N)c(C(=O)COC(=O)COc2ccc(Br)cc2)c(=O)n(C)c1=O	none (no result: SKKanGAS inh, Calb FLC)
O=[N+]([O-])CC(c1ccc(F)cc1)c1c[nH]c2ccccc12 (configuration not stated)	Mdm2 MdmX PPI 62.8 | Mdm2 MdmX conf 65.8 | FLuc counter 41.7
Cc1cccc(NC(=O)c2cc3n(n2)C(C(F)(F)F)CC(c2ccc4c(c2)OCO4)N3)c1 (configuration not stated)	SKKanGAS inh 49.9, Mdm2 MdmX PPI 51.5 (no result: Beta cell apopt) | Mdm2 MdmX conf 75.4 | FLuc counter 47.5
O=C(CCN1C(=O)/C(=C\c2ccccc2)SC1=S)N1CCCCC1	Mdm2 MdmX PPI 57 | Mdm2 MdmX conf 72 | FLuc counter 61
CC(=O)NC(c1ccc(C)cc1)c1cc(Cl)c2cccnc2c1O (configuration not stated)	SKKanGAS inh 98, Mdm2 MdmX PPI 87 | Mdm2 MdmX conf 77 | FLuc counter inactive
O=C(CCN1C(=O)/C(=C/c2ccc(F)cc2)SC1=S)N[C@@H](CO)Cc1ccccc1	Mdm2 MdmX PPI 82.1 (no result: Calb FLC) | Mdm2 MdmX conf 60.9 | FLuc counter 37.3
COc1ccc(-c2n[nH]c(=S)o2)c(OC)c1	none
COc1cc2nc(N(CCCN(C)C)C(=O)c3ccc(S(=O)(=O)N4CCc5ccccc54)cc3)sc2cc1OC	none (no result: Beta cell apopt)
CCc1ccc(OCCNC(=O)c2ccccc2SCc2ccccc2)cc1	Mdm2 MdmX PPI 79.6 | Mdm2 MdmX conf 79.5 | FLuc counter 57.4
O=C(CCCN1C(=O)/C(=C\c2ccccc2)SC1=S)N1CCOCC1	Mdm2 MdmX PPI 51 (no result: SKKanGAS inh, Calb FLC) | Mdm2 MdmX conf inactive
Cc1cc(C)c(C(=O)/C=C/C=C/c2ccccc2)c(=O)[nH]1	none
CN(CC1CCCO1)S(=O)(=O)c1ccc(C(=O)Nc2ccccc2F)cc1 (configuration not stated)	SKKanGAS inh inconclusive
CC(=O)OCC(=O)C1=CCC2C3CCC4=CC(=O)C=CC4(C)C3(F)C(OC(C)=O)CC12C (configuration not stated)	Mdm2 MdmX PPI 78.5, Calb FLC inconclusive | Mdm2 MdmX conf 49.2 | FLuc counter 45.7
COc1cc(-c2cc(C(=O)Nc3ccc(C)c(S(=O)(=O)N4CCOCC4)c3)c3ccccc3n2)cc(OC)c1OC	Mdm2 MdmX PPI 52 (no result: SKKanGAS inh, Calb FLC) | Mdm2 MdmX conf inactive | FLuc counter 73
CC(=O)NN1C(=O)/C(=C\c2ccc(Cl)cc2)SC1=S	none
C=C1C(=O)[C@@]23[C@H](O)C[C@@H]4C(C)(C)CC[C@H](O)[C@@]4(C)[C@@H]2CC[C@@H]1[C@H]3O	Mdm2 MdmX PPI 97, Beta cell apopt 99 | Mdm2 MdmX conf 100 | FLuc counter 48
Cc1ccc(NC2=C/C(=N/S(=O)(=O)c3cccs3)c3ccccc3C2=O)cc1	SKKanGAS inh 88.7, Mdm2 MdmX PPI 53.3, Beta cell apopt 103.4, CSC inhib active | Mdm2 MdmX conf 60.8 | FLuc counter inactive
CSCC[C@H](NC(=O)[C@H]1N2C(=O)c3ccccc3C2SC1(C)C)C(=O)NCc1ccncc1 (some centres not stated)	none
CCCCC(=O)NC(c1ccc(C(C)C)cc1)c1ccc2cccnc2c1O (configuration not stated)	SKKanGAS inh 88, Mdm2 MdmX PPI 78 (no result: Beta cell apopt, CSC inhib) | Mdm2 MdmX conf 88 | FLuc counter inactive
CN(C)CCCn1cnc2c(c1=N)C(c1ccccc1)c1ccc3ccccc3c1O2 (configuration not stated)	Mdm2 MdmX PPI 100, Beta cell apopt 98, CSC inhib 104 | Mdm2 MdmX conf 100 | FLuc counter 52
O=C(Cn1cnc2ccccc2c1=O)NCC(=O)N1CCN(Cc2ccc3c(c2)OCO3)CC1	none (no result: SKKanGAS inh, Calb FLC)
CCc1ccc(NC(=S)Nc2cc(C(=O)O)ccc2N2CC3CC(C2)c2cccc(=O)n2C3)cc1 (configuration not stated)	none
Cc1[nH]c2ccccc2c1CCO	none
O=C(CN1C(=O)c2cccc3cccc(c23)C1=O)N1CCN(c2ccccn2)CC1	Mdm2 MdmX PPI 50 | Mdm2 MdmX conf inactive
O=C(NCC1CCCO1)c1ccccc1NS(=O)(=O)c1cccs1 (configuration not stated)	none
CS(=O)(=O)c1ccccc1-c1nnc(NC(=O)COc2ccc(Cl)cc2)o1	none
CCC(=O)N/C(N)=N/c1nc(C)c2cc(OC)ccc2n1	Mdm2 MdmX PPI 62, Calb FLC inconclusive | Mdm2 MdmX conf 41 | FLuc counter 61
COC(=O)c1cc(CSc2nnc(NC3CCCCC3)s2)oc1C	none
O=C(Nc1nccs1)c1nc[nH]c1C(=O)NCc1ccccc1	Mdm2 MdmX PPI 51 (no result: SKKanGAS inh, Calb FLC) | Mdm2 MdmX conf inactive
COc1ccc(CNC(=O)Cn2nnc(-c3ccc(NC(=O)C4CCCCC4)cc3)n2)cc1	Mdm2 MdmX PPI 61, Calb FLC inconclusive | Mdm2 MdmX conf inactive
Cn1c(SCc2ccc(Cl)cc2Cl)nc(C(F)(F)F)cc1=O	none
Cn1cc(C(=O)N/N=C/c2ccc3c(c2)OCO3)c2ccccc21	Mdm2 MdmX PPI 66 | Mdm2 MdmX conf 44 | FLuc counter 64
CCOc1ccc(-n2c(C)c(C(=O)O)c3cc(OC)ccc32)cc1	none (no result: Beta cell apopt)
CCOC(=O)c1ccc(NC(=O)c2nc[nH]c2C(=O)NC)cc1	none
COc1cc2nc(Nc3ccc(C)c(Cl)c3)nc(N)c2cc1OC	Mdm2 MdmX PPI 92.6, CSC inhib 105.9 | Mdm2 MdmX conf 66.0 | FLuc counter 87.8
